“And” between values parts separate entries of the source, which are not always exact repeats. Equal values may be shown once. Among all 5,500 compounds or so, about 2,000 (36%) were called active. Inconclusive results (about 18%) are left out. No stated cut-off is given here; in the data, active means normalized growth mostly below about 0.91 (no sharp cut-off); inconclusive means no clear call, values can overlap the other calls; inactive means mostly above about 0.92. This is one part of the list.
Experiment: chemical genetic growth profiling, strain panel (AID 1159580);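 further: tested at 20 µM; growth read once vehicle control cultures reached saturation at 30 °C; 1 = growth at the plate median or of vehicle wells; lower values mean less growth of the strain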
Settings: S. cerevisiae deletion strains, growth OD

Measured: normalized growth

COC(=O)C[C@H]1C(C)(C)[C@@H](OC(C)=O)[C@@H]2CC3C4CC(=O)O[C@@H](c5ccoc5)[C@]4(C)CCC3[C@@]1(C)C2=O (some centres not stated)
inactive: locus YAL013W, strain DEP1, hits give low values 1 | locus YAL021C, strain ccr4, hits give low values 0.979 | locus YAL026C, strain drs2, hits give low values 1.01 | locus YAL030W, strain snc1, hits give low values 1 | locus YBL061C, strain skt5, hits give low values 1.02 | locus YBR009C, strain hhf1, hits give low values 0.988 | locus YBR021W, strain FUR4, hits give low values 0.965 | locus YBR023C, strain chs3, hits give low values 1.02 | locus YBR171W, strain sec66, hits give low values 1.03 | locus YBR229C, strain ROT2, hits give low values 0.999 | locus YBR231C, strain swc5, hits give low values 1.01 | locus YBR279W, strain paf1, hits give low values 1.01 | locus YCL011C, strain gbp2, hits give low values 1 | locus YCL016C, strain dcc1, hits give low values 1.01 | locus YCL029C, strain bik1, hits give low values 0.973 | locus YCL069W, strain vba3, hits give low values 1.01 | locus YCR088W, strain abp1, hits give low values 1.01 | locus YDL005C, strain med2, hits give low values 1.01 | locus YDL035C, strain GPR1, hits give low values 0.995 | locus YDL040C, strain nat1, hits give low values 1.01 | locus YDL074C, strain BRE1, hits give low values 0.985 | locus YDL101C, strain DUN1, hits give low values 1.02 | locus YDL134C, strain PPH21, hits give low values 1.04 | locus YDL185W, strain tfp1, hits give low values 1.02 | locus YDL192W, strain arf1, hits give low values 0.989 | locus YDR001C, strain nth1, hits give low values 1.01 | locus YDR069C, strain doa4, hits give low values 1.01 | locus YDR101C, strain arx1, hits give low values 0.996 | locus YDR137W, strain rgp1, hits give low values 1.01 | locus YDR159W, strain sac3, hits give low values 1.03 | locus YDR162C, strain NBP2, hits give low values 1.01 | locus YDR195W, strain ref2 0.98 | locus YDR297W, strain sur2, hits give low values 0.999 | locus YDR318W, strain mcm21, hits give low values 1.01 | locus YDR334W, strain swr1, hits give low values 1.01 | locus YDR335W, strain msn5, hits give low values 1.04 | locus YDR388W, hits give low values 1.02 | locus YDR392W, strain spt3, hits give low values 1.02 | locus YDR502C, strain sam2, hits give low values 1.04 | locus YEL003W, strain gim4, hits give low values 1.01 | locus YEL037C, strain rad23, hits give low values 1.01 | locus YEL061C, strain CIN8 (second series), hits give low values 1.01 | locus YEL061C, strain CIN8, hits give low values 0.995 | locus YER015W, strain faa2, hits give low values 1 | locus YER016W, strain bim1, hits give low values 1.01 | locus YER110C, hits give low values 1.02 | locus YER111C, strain swi4, hits give low values 1.02 | locus YER155C, strain BEM2 (second series), hits give low values 1.03 | locus YER155C, strain BEM2, hits give low values 1 | locus YER167W, strain BCK2, hits give low values 0.996 | locus YFR010W, strain ubp6, hits give low values 1 | locus YGL078C, strain dbp3, hits give low values 1.01 | locus YGL086W, strain mad1, hits give low values 1.01 | locus YGL167C, strain pmr1, hits give low values 1.02 | locus YGL173C, strain kem1, hits give low values 1.02 | locus YGL227W, strain vid30, hits give low values 1.02 | locus YGL240W, strain doc1, hits give low values 1.03 | locus YGL248W, strain PDE1, hits give low values 1.04 | locus YGL253W, strain hxk2, hits give low values 1.01 | locus YGR135W, strain pre9, hits give low values 1.07 | locus YGR252W, strain gcn5, hits give low values 1.05 | locus YHR013C, strain ard1, hits give low values 1.02 | locus YHR027C, strain rpn1, hits give low values 1.02 | locus YHR030C, strain SLT2, hits give low values 0.994 and 1.02 | locus YHR079C, strain IRE1 (second series), hits give low values 1.01 | locus YHR079C, strain IRE1, hits give low values 1.01 | locus YHR094C, strain hxt1, hits give low values 1.01 | locus YHR129C, strain ARP1, hits give low values 1.01 | locus YHR142W, strain chs7, hits give low values 0.997 | locus YHR200W, strain rpn10, hits give low values 1 | locus YIL066C, strain RNR3, hits give low values 0.997 | locus YIL073C, strain SPO22, hits give low values 1.01 | locus YIL125W, strain kgd1, hits give low values 1 | locus YIR030C, strain dcg1, hits give low values 1.01 | locus YJL092W, strain hpr5, hits give low values 1.01 | locus YJL095W, strain BCK1 (second series), hits give low values 1 | locus YJL095W, strain BCK1, hits give low values 1.04 and 1.01 | locus YJL115W, strain asf1, hits give low values 1.01 | locus YJL129C, strain trk1, hits give low values 1.01 | locus YJL134W, strain LCB3, hits give low values 0.99 | locus YJL154C, strain vps35, hits give low values 1 | locus YJL164C, strain tpk1, hits give low values 1 | locus YJL166W, strain qcr8, hits give low values 0.999 | locus YJL168C, strain set2, hits give low values 1.02 | locus YJL187C, strain SWE1 (second series), hits give low values 1.05 | locus YJR066W, strain TOR1, hits give low values 0.963 | locus YKL009W, strain mrt4, hits give low values 0.998 | locus YKL068W, hits give low values 1.01 | locus YKL085W, strain MDH1 (second series), hits give low values 1 | locus YKL085W, strain MDH1, hits give low values 1 | locus YKL160W, strain elf1, hits give low values 1.02 | locus YKL190W, strain CNB1, hits give low values 1 | locus YKR001C, strain vps1, hits give low values 0.995 | locus YKR026C, strain gcn3, hits give low values 1.01 | locus YKR091W, strain srl3, hits give low values 1.01 | locus YLL001W, strain dnm1, hits give low values 1.01 | locus YLL026W, hits give low values 1 | locus YLL041C, strain sdh2, hits give low values 1 | locus YLR027C, strain aat2, hits give low values 0.999 | locus YLR039C, strain RIC1, hits give low values 0.993 | locus YLR058C, strain SHM2, hits give low values 1.02 | locus YLR102C, strain apc9, hits give low values 1.02 | locus YLR113W, strain HOG1, hits give low values 0.988 | locus YLR221C, strain rsa3, hits give low values 0.999 | locus YLR258W, strain gsy2, hits give low values 1.01 | locus YLR262C, strain YPT6 (second series), hits give low values 0.955 | locus YLR268W, strain sec22, hits give low values 0.985 | locus YLR320W, strain mms22, hits give low values 1.02 | locus YLR342W, strain FKS1, hits give low values 1 | locus YLR357W, strain rsc2, hits give low values 1.03 | locus YLR370C, strain arc18, hits give low values 1.02 | locus YLR371W, strain rom2, hits give low values 0.989 | locus YLR384C, strain iki3, hits give low values 1.02 | locus YLR418C, strain cdc73, hits give low values 1.04 | locus YML016C, strain PPZ1, hits give low values 1.01 | locus YML032C, strain rad52, hits give low values 0.994 | locus YML120C, strain ndi1, hits give low values 1.02 | locus YML124C, strain tub3, hits give low values 1.01 | locus YMR058W, strain fet3, hits give low values 1.01 | locus YMR078C, strain ctf18, hits give low values 1.02 | locus YMR125W, strain sto1, hits give low values 1.01 | locus YMR129W, hits give low values 0.999 | locus YMR205C, strain PFK2, hits give low values 1 | locus YMR223W, strain ubp8, hits give low values 1.01 | locus YMR231W, strain pep5, hits give low values 1.01 | locus YMR307W, strain GAS1, hits give low values 0.876 | locus YNL067W, strain RPL9B, hits give low values 1.05 | locus YNL071W, strain lat1, hits give low values 1.02 | locus YNL183C, strain NPR1, hits give low values 0.981 | locus YNL209W, strain ssb2, hits give low values 0.996 | locus YNL233W, strain BNI4, hits give low values 0.988 | locus YNL248C, strain rpa49, hits give low values 1 | locus YNL250W, strain rad50, hits give low values 1.04 | locus YNL271C, strain bni1, hits give low values 1.01 | locus YNL298W, strain CLA4, hits give low values 1.01 | locus YNL307C, strain MCK1, hits give low values 1.03 | locus YNL322C, strain KRE1 (second series), hits give low values 1.02 | locus YNR049C, strain mso1, hits give low values 0.996 | locus YNR052C, strain pop2, hits give low values 1.04 | locus YOL012C, strain htz1 0.967 | locus YOL147C, strain pex11, hits give low values 1.01 | locus YOR001W, strain rrp6, hits give low values 1.01 | locus YOR061W, strain CKA2, hits give low values 0.992 | locus YOR069W, strain VPS5, hits give low values 1 | locus YOR070C, strain gyp1, hits give low values 1.01 | locus YOR080W, strain dia2, hits give low values 1.01 | locus YOR083W, strain WHI5, hits give low values 1.02 | locus YOR106W, strain vam3, hits give low values 0.988 | locus YOR136W, strain idh2, hits give low values 1.02 | locus YOR144C, strain elg1, hits give low values 1.02 | locus YOR184W, strain ser1, hits give low values 0.973 | locus YOR231W, strain MKK1, hits give low values 1.01 | locus YOR265W, strain rbl2, hits give low values 1.01 | locus YOR270C, strain vph1, hits give low values 0.902 | locus YOR290C, strain snf2, hits give low values 1.02 | locus YOR316C, strain cot1, hits give low values 1.02 | locus YPL051W, strain arl3, hits give low values 1.02 | locus YPL078C, strain atp4, hits give low values 1.03 | locus YPL106C, strain sse1, hits give low values 1.02 | locus YPL240C, strain hsp82, hits give low values 1 | locus YPL241C, strain CIN2, hits give low values 0.988 | locus YPL256C, strain CLN2, hits give low values 0.996 | locus YPR119W, strain clb2, hits give low values 1.01 | locus YPR141C, strain kar3, hits give low values 1.01 | locus YPR163C, strain tif3, hits give low values 1.03 | locus YPR167C, strain met16, hits give low values 1.02 | strain wtn01, hits give low values 1

Reference: PubChem BioAssay AID1159580 (chemical genetic matrix, 2015)
